Reference: PubChem BioAssay AID1035475 (Broad Institute, 2014)
Results with a measured potency or affinity are listed apart. Results filed as inconclusive are left out. Values without a mark were called inactive.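 The calls were made as follows: active = fluorescent signal drops by 40% or more, counted as a hit; inconclusive = no clear call, values can overlap the other calls; inactive = the rest, including any activity in the opposite direction.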

Test: blockers of FN fibrillogenesis by fibroblasts – AH1F cells, Alexa488-FN fluorescence, cherry-picks, dose response (AID 1035475);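 also: AH1F fibroblasts incorporating labeled fibronectin into their extracellular matrix; 0% = neutral control wells and -100% = wells without labeled fibronectin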
Conditions: Alexa488-fibronectin deposition fluorescence, overnight; series mostly up to 35 µM; activity change, negative = inhibition: at the top concentration

SMILES	activity change, negative = inhibition
O=C(CSc1nc2ncc(Cl)cc2[nH]1)c1c[nH]c2ccccc12	-35.1%
Cc1ccc(NC(=O)COC(=O)c2cc(Cl)ccc2[N+](=O)[O-])c(C)c1	-12.9%
COC(=O)C[C@@H]1CC[C@H]2[C@H](COc3ccc(NC(=O)Cc4cccs4)cc3C(=O)N2C)O1	-0.769% [at 30 µM]
CCOC(=O)C1=C(C)Nc2nc3ccccc3n2C1c1ccncc1 (stereo not given)	0.713%
C[C@@H]1CN([C@H](C)CO)C(=O)c2cc(NC(=O)CCCN(C)C)ccc2O[C@@H]1CN(C)Cc1ccc(-c2ccccc2)cc1	7.33%
O=C(CC1Nc2ccccc2NC1=O)Nc1ccc2c(c1)OCO2 (stereo not given)	5.64%
O=C(c1cccnc1)N1C[C@H]2[C@@H](c3ccccc31)[C@@H](CO)N2CC1CCCC1	44.1%
N#C[C@@H]1[C@H](c2ccccc2C2=CCCCC2)[C@H](CO)N1S(=O)(=O)c1ccccc1	25.5%
C[C@@H]1CN([C@H](C)CO)C(=O)c2cc(NC(=O)C3CCCCC3)ccc2O[C@H]1CN(C)Cc1ccc(-c2ccccc2)cc1	6.62%
CCCc1cc(C(=O)OC)c(NC(=O)CCC(=O)O)s1	-15.6%
CO[C@H]1CN(C)C(=O)c2cc(NC(=O)Nc3cc(Cl)cc(Cl)c3)ccc2OC[C@@H](C)NC[C@@H]1C	9.01%
Cc1cccc(NC(=O)c2ccc(S(=O)(=O)N3CCCCC3)cc2)n1	-12.8%
CO[C@@H]1CN(C)C(=O)c2ccc(NC(=O)c3ccc(-c4ccccc4)cc3)cc2OC[C@H](C)NC[C@H]1C	-4.34% [at 30 µM]
CO[C@@H]1CN(C)C(=O)c2cc(NC(=O)Nc3ccc(Cl)c(Cl)c3)ccc2OC[C@@H](C)NC[C@@H]1C	28.6%
Nc1c(C(=O)NCc2ccco2)nnn1Cc1ccccc1	1.31%
COC(=O)c1cn(CC(=O)NCc2ccco2)c2ccccc12	0.383%
COC(=O)C[C@@H]1CC[C@H]2[C@@H](COc3ccc(NC(=O)Cc4cccs4)cc3C(=O)N2C)O1	29.4%
Cc1cc(C)n2ncc(C(=O)NCc3ccc(Cl)cc3)c2n1	-4.49%

SMILES	activity change, negative = inhibition
C[C@H]1CN([C@@H](C)CO)C(=O)c2cccc(NC(=O)Nc3ccc(C(F)(F)F)cc3)c2O[C@H]1CN(C)C(=O)Nc1cccc2ccccc12	-1.4%
C[C@H]1CN([C@@H](C)CO)C(=O)c2cc(-c3ccccc3)cnc2O[C@H]1CN(C)Cc1ccccc1	34.5%
CCCCNC(=O)Nc1nc2ccc(CC)cc2s1	-10.3%
Cc1ccc(S(=O)(=O)N2CC[C@@H]3[C@@H](CO)Nc4ccc(-c5cccc(C(=O)N(C)C)c5)cc4[C@@H]32)cc1	15.5%
C[C@@H]1CN([C@H](C)CO)C(=O)c2cc(-c3ccccc3)cnc2O[C@H]1CN(C)C(=O)c1cccc(F)c1	27.5%
C[C@@H]1CN([C@@H](C)CO)C(=O)c2cc(-c3ccncc3)cnc2O[C@@H]1CN(C)C(=O)Cc1cccnc1	44.5%
CO[C@@H]1CN(C)C(=O)c2cc(NC(=O)Nc3cc(Cl)cc(Cl)c3)ccc2OC[C@H](C)NC[C@@H]1C	4.27%
CO[C@@H]1CN(C)C(=O)c2cc(NC(=O)Nc3cc(Cl)cc(Cl)c3)ccc2OC[C@@H](C)NC[C@@H]1C	8.56%
CC(NC(=O)CSc1ccc(S(=O)(=O)N2CCOCC2)cn1)c1ccc(Cl)cc1Cl (stereo not given)	-9.93%
CC1(C)Cc2c(C#N)c(SCC(=O)c3ccccc3)nc(N3CCOCC3)c2CS1	-29.1%
CCOc1ccccc1NC(=O)c1c(NC(=O)CCC(=O)O)sc2c1CCCCC2	-7.79%
CN(C)C(=O)c1ccc(-c2ccc3c(c2)[C@H]2[C@H](CCN2C(=O)c2ccc(F)cc2)[C@H](CO)N3C)cc1	29.3%
C[C@H](CO)N1C[C@H](C)[C@H](CN(C)C)Oc2cc(C#C[C@@H](C)O)ccc2S1(=O)=O	27.1%
CO[C@H]1CN(C)C(=O)c2ccc(NC(=O)Nc3cc(Cl)cc(Cl)c3)cc2OC[C@H](C)NC[C@@H]1C	5.11%
COCC(=O)Nc1ccc2c(c1)C(=O)N(C)[C@H]1CC[C@@H](CC(=O)NCc3ccccc3Cl)O[C@@H]1CO2	40.5%
O=C(NCCS(=O)(=O)N1CCN(c2ccc(F)cc2)CC1)c1ccc(Br)o1	-2.3%
O=C(CCNS(=O)(=O)c1cccc2nonc12)NC1CCCc2ccccc21 (stereo not given)	-21.1%
